Test results reported in PubChem BioAssay (Tox21).
Records with an inconclusive call do not appear. The source made the active and inactive calls. Unless noted, the call rests on the fitted dose curve; in most records, active means well fitted curve in the direction sought with a large enough effect in the repeat runs; inconclusive means weak or mixed curves; inactive means no such curve, though single readings can be large; an effect the other way counts as inactive or inconclusive. Where a SMILES comes first, the peptide text is derived from it.

Columns and labels:
[1] = qHTS assay to identify aromatase inhibitors - cell viability counter screen (AID 743084);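 further: cells stimulated with testosterone during compound exposure; nearly all actives have a fitted effect of over 55% in size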
[2] = qHTS assay to identify small molecule that activate the aryl hydrocarbon receptor (AhR) signaling pathway - cell viability counter screen (AID 743086);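 further: HepG2 liver cells carrying the AhR DRE luciferase reporter; series mostly up to about 70 µM; nearly all actives have a fitted effect of over 45% in size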
In short: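 HepG2-AhR-luc (HG2L7.5c1) cells, 4000/well, were preincubated 5 h at 37C, exposed to compound in qHTS format for 24 hr at 37C, then given CellTiter-Fluor for 30 min; viability was read as fluorescence in the reporter wells.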

[3] = target: Peroxisome proliferator-activated receptor gamma (Homo sapiens) (UniProt P37231); assay: qHTS assay to identify small molecule agonists of the peroxisome proliferator-activated receptor gamma (PPARg) signaling pathway (AID 743094; active means well fitted activation curve with a large enough effect in the signal ratio in the repeat runs, not every such curve was filed as active; the % refers to the signal ratio)
Sequence of Peroxisome proliferator-activated receptor gamma (Homo sapiens) (P37231 whole entry, looked up): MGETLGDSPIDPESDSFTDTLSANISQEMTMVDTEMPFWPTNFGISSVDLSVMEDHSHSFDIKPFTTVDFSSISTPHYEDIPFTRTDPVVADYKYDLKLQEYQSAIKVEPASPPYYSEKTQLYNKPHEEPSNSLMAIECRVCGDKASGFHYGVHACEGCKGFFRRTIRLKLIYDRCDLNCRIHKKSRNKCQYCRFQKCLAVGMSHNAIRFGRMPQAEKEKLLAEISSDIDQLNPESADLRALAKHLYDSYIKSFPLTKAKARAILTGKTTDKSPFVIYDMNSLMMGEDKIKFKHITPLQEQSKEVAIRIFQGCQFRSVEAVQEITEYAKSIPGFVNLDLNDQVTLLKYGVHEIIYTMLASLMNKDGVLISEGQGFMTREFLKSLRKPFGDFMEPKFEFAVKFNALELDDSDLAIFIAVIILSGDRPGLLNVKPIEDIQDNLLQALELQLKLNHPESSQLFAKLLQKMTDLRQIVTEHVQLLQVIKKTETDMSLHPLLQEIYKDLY
In short: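 Fluorescence-based beta-lactamase readout in HEK293H PPARg UAS-bla cells after 17 h compound exposure (37C) and 1 h B/G FRET substrate incubation at room temperature.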

[4] = qHTS assay to identify small molecule antagonists of the peroxisome proliferator-activated receptor gamma (PPARg) signaling pathway - cell viability counter screen (AID 743194); further: nearly all actives have a fitted effect of over 55% in size
In short: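 PPARg-UAS-bla HEK293H cells were plated, rested 5 h at 37 C, then treated with compounds plus rosiglitazone (50 nM final) for 17 h at 37 C; viability was then read by CellTiter-Glo luminescence after 30 min at room temperature.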

[5] = qHTS assay for small molecule agonists of the antioxidant response element (ARE) signaling pathway (AID 743202; active means well fitted activation curve with a large enough effect in the signal ratio in the repeat runs, not every such curve was filed as active; the % refers to the signal ratio)
In short: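 Steps: seed ARE-bla HepG2 cells (2,000/well); incubate 5 h at 37 C; add compounds by pin tool; incubate 16 h at 37 C; add FRET substrate; read fluorescence after 2 h at RT.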

[6] = qHTS assay for small molecule agonists of the antioxidant response element (ARE) signaling pathway - cell viability counter screen (AID 743203; calls by dose curve; further: nearly all actives have a fitted effect of over 55% in size)
In short: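 Parallel cytotoxicity read-out for the ARE-bla screen: HepG2 reporter cells, 16 hrs with compounds, then CellTiter-Glo luminescence.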

[7] = qHTS assay for small molecule activators of the heat shock response signaling pathway - cell viability counter screen (AID 743209); further: nearly all actives have a fitted effect of over 50% in size
In short: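 To flag cytotoxic compounds, HSE-bla HeLa cells plated at 1500 cells/well were dosed for 5 h at 37 C, followed by the reporter FRET read and then CellTiter-Glo, with luminescence recorded 30 min after reagent addition.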

[8] = target: Peroxisome proliferator-activated receptor gamma (Homo sapiens) (UniProt P37231); assay: qHTS assay to identify small molecule antagonists of the peroxisome proliferator-activated receptor gamma (PPARg) signaling pathway (AID 743191; calls by dose curve; further: series mostly up to about 63 µM; nearly all actives have a fitted effect of over 30% in size)
In short: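 GeneBLAzer PPARg UAS-bla HEK293H cells carrying a UAS-driven beta-lactamase reporter were plated at 3000 cells/well, preincubated 5 h at 37C, then given compound for 17 h at 37C; LiveBLAzer B/G FRET substrate was read after 1 h at room temperature.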

[9] = qHTS assay for small molecule activators of the heat shock response signaling pathway (AID 743210; active means well fitted activation curve with a large enough effect in the signal ratio in the repeat runs, with a control signal flat, not every such curve was filed as active; the % refers to the signal ratio;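 further: HeLa cells with beta-lactamase reporter driven by heat shock elements; series mostly up to about 63 µM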)
In short: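 Activation of heat shock element-controlled beta-lactamase expression is measured in HeLa cells by LiveBLAzer FRET fluorescence, with compound exposure lasting 5 h at 37 C and substrate loading 2.5 h at room temperature.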

[10] = target: Aryl hydrocarbon receptor (Homo sapiens) (UniProt P35869); assay: qHTS assay to identify small molecule that activate the aryl hydrocarbon receptor (AhR) signaling pathway (AID 743085);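 further: HG2L7.5c1 human HepG2 liver cells with stably integrated DRE-driven firefly reporter; series mostly up to about 70 µM; nearly all actives have a fitted effect of over 15% in size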
Sequence of Aryl hydrocarbon receptor (Homo sapiens) (P35869 whole entry, looked up): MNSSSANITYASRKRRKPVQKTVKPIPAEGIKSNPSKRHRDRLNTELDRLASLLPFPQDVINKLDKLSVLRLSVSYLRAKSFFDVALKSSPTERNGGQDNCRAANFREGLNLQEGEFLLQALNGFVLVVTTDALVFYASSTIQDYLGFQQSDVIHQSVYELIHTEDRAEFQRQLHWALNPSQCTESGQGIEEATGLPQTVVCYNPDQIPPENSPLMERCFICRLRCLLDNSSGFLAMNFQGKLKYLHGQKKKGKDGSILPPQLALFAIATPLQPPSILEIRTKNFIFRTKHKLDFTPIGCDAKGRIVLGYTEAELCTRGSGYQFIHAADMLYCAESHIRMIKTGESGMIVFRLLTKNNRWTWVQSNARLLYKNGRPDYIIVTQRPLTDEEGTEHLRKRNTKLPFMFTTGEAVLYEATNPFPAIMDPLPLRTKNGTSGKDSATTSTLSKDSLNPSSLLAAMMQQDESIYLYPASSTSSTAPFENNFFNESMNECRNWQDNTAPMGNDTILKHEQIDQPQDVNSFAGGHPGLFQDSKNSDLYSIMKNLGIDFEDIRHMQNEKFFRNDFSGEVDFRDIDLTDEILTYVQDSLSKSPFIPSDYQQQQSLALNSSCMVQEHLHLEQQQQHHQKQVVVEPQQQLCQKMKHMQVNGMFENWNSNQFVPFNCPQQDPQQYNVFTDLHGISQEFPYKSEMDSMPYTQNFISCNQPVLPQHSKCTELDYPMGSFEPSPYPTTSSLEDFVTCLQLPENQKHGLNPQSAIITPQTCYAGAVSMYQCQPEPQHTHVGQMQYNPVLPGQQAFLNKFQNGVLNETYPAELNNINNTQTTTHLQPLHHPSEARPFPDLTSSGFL
In short: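 Luminescence read-out: ONE-Glo reagent, 30 min at room temperature, in HG2L7.5c1 HepG2 reporter cells treated 24 h at 37C. Viability was measured beforehand by CellTiter-Fluor fluorescence after 30 min at 37C.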
On the % scale 0 is the no-effect control and ±100 the full control effect.

CC(C)NCC(O)c1ccc2ccccc2c1 (stereo not drawn)
inactive: Potency [1] | Potency [2] | Potency [3] | outcome [4] | Potency [5] | outcome [6] | Potency [7]

CCC(C)C(=O)OCCc1ccccc1 (stereo not drawn)
inactive: Potency [1] | Potency [2] | outcome [8] | outcome [4] | Potency [5] | outcome [6] | Potency [7] | outcome [9]

CCCCOCCOC(=O)COc1ccc(Cl)cc1Cl
inactive: Potency [1] | Potency [2] | outcome [4] | Potency [5] | outcome [6] | Potency [7] | outcome [9]

CC/C=C\CCOC(=O)c1ccccc1O
inactive: Potency [1] | Potency [2] | Potency [3] | outcome [8] | outcome [4] | Potency [5] | Potency [7] | outcome [9]

Cc1ccc(C(C)NC(=O)[C@@H](NC(=O)OC(C)C)C(C)C)cc1 (stereo partly drawn)
inactive: Potency [1] | Potency [2] | Potency [3] | outcome [4] | Potency [5] | outcome [6] | Potency [7] | outcome [9]

CN(C)CCOC(=O)C(c1ccccc1)C1(O)CCCC1 (stereo not drawn)
inactive: Potency [1] | Potency [2] | Potency [3] | outcome [4] | Potency [5] | outcome [6] | Potency [7]

N#Cc1ccccc1O
inactive: Potency [1] | Potency [2] | Potency [3] | outcome [4] | Potency [5] | outcome [6] | Potency [7] | outcome [9]

COc1cc2c(cc1OC)C(=O)C(CC1CCN(Cc3ccccc3)CC1)C2 (stereo not drawn)
inactive: Potency [1] | Potency [2] | Potency [3] | outcome [4] | outcome [6] | Potency [7] | outcome [9]

N[C@@H](CSCCCO)C(=O)O
inactive: Potency [1] | Potency [2] | outcome [4] | Potency [5] | outcome [6] | Potency [7] | outcome [9]

CCCCCc1cccc(=O)o1
inactive: Potency [1] | Potency [2] | Potency [3] | outcome [4] | outcome [6] | Potency [7] | outcome [9]

C=CC/C=C/C
inactive: Potency [1] | Potency [2] | outcome [4] | Potency [5] | outcome [6] | Potency [7] | outcome [9]

CC1(C)[C@H]2CC[C@](C)(C2)[C@H]1O
inactive: Potency [1] | Potency [3] | outcome [8] | outcome [4] | Potency [5] | outcome [6] | Potency [7] | outcome [9]

CCCC(=O)OC/C=C(\C)CCC=C(C)C
inactive: Potency [1] | Potency [2] | outcome [8] | outcome [4] | Potency [5] | outcome [6] | Potency [7] | outcome [9]

Cn1c(=O)c2c(ncn2CCO)n(C)c1=O
inactive: Potency [1] | Potency [2] | outcome [4] | Potency [5] | outcome [6] | Potency [7] | outcome [9]

CN(C)CCCCl
inactive: Potency [1] | Potency [2] | outcome [4] | Potency [5] | outcome [6] | Potency [7] | outcome [9]

CCCc1ccc(O)cc1
inactive: Potency [1] | Potency [2] | Potency [3] | outcome [8] | outcome [4] | Potency [5] | outcome [6] | Potency [7] | outcome [9]

C[C@@H](O)C(=O)O
inactive: Potency [1] | Potency [2] | outcome [4] | Potency [5] | outcome [6] | Potency [7] | outcome [9]

CC(=O)Nc1ccc(OC(=O)c2ccccc2OC(C)=O)cc1
inactive: Potency [1] | Potency [2] | Potency [3] | outcome [8] | outcome [4] | outcome [6] | Potency [7] | outcome [9]

CN(C)C(C)(C)CO
inactive: Potency [1] | Potency [2] | outcome [4] | Potency [5] | outcome [6] | Potency [7] | outcome [9]

[O-][n+]1cccc(/C(Cl)=N/OC[C@@H](O)CN2CCCCC2)c1
inactive: outcome [4] | Potency [5] | outcome [6] | Potency [7] | outcome [9]

CCN1CCCC1CN (stereo not drawn)
inactive: outcome [8] | outcome [4] | outcome [6] | Potency [7]

C[Si]1(C)O[Si](C)(C)O[Si](C)(C)O[Si](C)(C)O[Si](C)(C)O1
inactive: Potency [1] | Potency [3] | outcome [4] | Potency [5] | outcome [6] | Potency [7]

CCc1occc(=O)c1O
inactive: Potency [1] | Potency [3] | outcome [4] | outcome [6] | Potency [7] | outcome [9]

O=C1NC(c2ccccc2)(c2ccccc2)C(=O)N1COP(=O)(O)O
inactive: outcome [8] | outcome [4] | Potency [5] | outcome [6] | Potency [7] | outcome [9]

CC(C)CO
inactive: Potency [10] | Potency [2] | outcome [4] | Potency [5] | outcome [6] | Potency [7] | outcome [9]

O=Cc1ccccc1Cl
inactive: Potency [10] | Potency [3] | outcome [8] | outcome [4] | Potency [5] | outcome [6] | Potency [7] | outcome [9]

CCC(C(=O)OCCN1CCOC(c2ccccc2)C1C)c1ccccc1 (stereo not drawn)
inactive: outcome [4] | Potency [5] | outcome [6] | Potency [7] | outcome [9]

CC(Oc1cc(Cl)ccc1Cl)C(=O)O (stereo not drawn)
inactive: Potency [10] | Potency [2] | Potency [3] | outcome [8] | outcome [4] | outcome [6] | Potency [7] | outcome [9]

O=C1c2ccccc2C(=O)c2cc(Cl)ccc21
inactive: activity change, negative = cytotoxicity [1] 7.6% [at 8.47 µM] | activation [3] 0.384% [at 7.08 µM] | activity change, negative = cytotoxicity [4] 2.72% [at 5.95 µM] | activation [5] -9.26% [at 8.36 µM] | viability change, negative = cytotoxic [6] -3.86% [at 8.36 µM] | activity change, negative = cytotoxicity [7] 2.51% [at 5.95 µM]

CC(=O)C1C(=O)C=C(C)OC1=O (stereo not drawn)
inactive: Potency [1] | outcome [4] | outcome [6] | Potency [7] | outcome [9]

C/C(=C1\CCOC(=O)S1)N(C=O)Cc1cnc(C)nc1N
inactive: outcome [4] | Potency [5] | outcome [6] | Potency [7] | outcome [9]

O=C1OCCO1
inactive: Potency [1] | outcome [8] | outcome [6] | Potency [7] | outcome [9]

CC(C)C[C@@H]1[C@H](c2ccccc2)OC(=O)N1CCCN1CCCCCC1
inactive: outcome [8] | outcome [4] | Potency [5] | outcome [6] | Potency [7] | outcome [9]

O=C(CCCl)NCCc1ccccc1
inactive: outcome [4] | Potency [5] | outcome [6] | Potency [7] | outcome [9]

O=Cc1cc2ccccc2o1
inactive: Potency [1] | Potency [3] | outcome [8] | outcome [4] | outcome [6] | Potency [7] | outcome [9]

CC(N)CCCC(C)(C)O (stereo not drawn)
inactive: Potency [1] | Potency [3] | outcome [8] | outcome [4] | Potency [5] | Potency [7]

CCN(CC)CCN
inactive: outcome [8] | outcome [4] | Potency [5] | outcome [6] | Potency [7] | outcome [9]

COc1cc2c(cc1OC)CN(C(=O)[C@H](C)N[C@@H](CCc1ccccc1)C(=O)O)[C@H](C(=O)O)C2
inactive: outcome [4] | Potency [5] | outcome [6] | Potency [7] | outcome [9]

CN(C)CC/C=C1/c2ccccc2COc2ccc(CC(=O)O)cc21
inactive: outcome [4] | Potency [5] | outcome [6] | Potency [7] | outcome [9]

CC1c2ccccc2CN1NC(=O)c1ccc(Cl)c(S(N)(=O)=O)c1 (stereo not drawn)
inactive: Potency [3] | outcome [8] | outcome [4] | Potency [5] | outcome [6] | Potency [7]

COc1cc(OC)nc(O[C@H](C(=O)O)C(OC)(c2ccccc2)c2ccccc2)n1
inactive: outcome [4] | Potency [5] | outcome [6] | Potency [7]

COC(=O)CCCCC(CCSS/C(CCO)=C(\C)N(C=O)Cc1cnc(C)nc1N)SC(C)=O (stereo not drawn)
inactive: outcome [8] | outcome [4] | Potency [5] | outcome [6] | Potency [7] | outcome [9]

CCC(=O)c1c(O)cc(O)cc1O
inactive: Potency [1] | outcome [8] | outcome [4] | outcome [6] | Potency [7] | outcome [9]

OC1(c2ccc(Cl)cc2)CCNCC1
inactive: outcome [8] | outcome [4] | Potency [5] | outcome [6] | Potency [7] | outcome [9]

CCC(=O)CC
inactive: Potency [1] | outcome [8] | outcome [4] | Potency [5] | outcome [6] | Potency [7] | outcome [9]

O=C(O)CONC(=O)c1ccccc1
inactive: Potency [2] | outcome [4] | Potency [5] | outcome [6] | Potency [7] | outcome [9]

CC(=O)N[C@@H](CO)C(=O)N[C@@H](CC(=O)O)C(=O)N[C@@H](CCCCN)C(=O)N1CCC[C@H]1C(=O)O (Ac-SDKP-OH)
inactive: outcome [8] | outcome [4] | Potency [5] | outcome [6] | Potency [7] | outcome [9]

CCC(=O)Oc1ccc2c(c1)CC[C@@H]1[C@@H]2CC[C@@]2(C)[C@H]1C[C@@H](OC(=O)CC)[C@@H]2OC(=O)CC
inactive: outcome [8] | outcome [4] | Potency [5] | outcome [6] | Potency [7]

COc1cc(/C=C/C(N)=O)cc(OC)c1OC
inactive: outcome [4] | Potency [5] | outcome [6] | Potency [7] | outcome [9]

CCOCCOCC
inactive: Potency [1] | Potency [3] | outcome [4] | Potency [5] | outcome [6] | Potency [7] | outcome [9]

CCOc1ccccc1OCC1CNCCO1 (stereo not drawn)
inactive: outcome [8] | outcome [4] | Potency [5] | outcome [6] | Potency [7] | outcome [9]

CC(C)NC(=O)c1ccc(C=O)cc1
inactive: outcome [4] | outcome [6] | Potency [7]

CCn1cc(C(=O)O)c(=O)c2cnc(N3CCCC3)nc21
inactive: Potency [2] | activity change, negative = cytotoxicity [4] -3.06% [at 13.2 µM] | activation [5] -1.91% [at 8.36 µM] | viability change, negative = cytotoxic [6] 0.125% [at 8.36 µM] | activity change, negative = cytotoxicity [7] 1.32% [at 13.2 µM] | activation [9] -0.943% [at 13.2 µM]

COCCc1ccccn1
inactive: outcome [8] | outcome [4] | Potency [5] | outcome [6] | outcome [9]

NCC1(Cc2noc(=O)[nH]2)CCCCC1
inactive: Potency [1] | Potency [3] | outcome [4] | outcome [6] | Potency [7]

[O]=[Mo](=[O])=[O]
inactive: Potency [1] | outcome [4] | Potency [5] | outcome [6] | Potency [7] | outcome [9]
